Measurements published in PubChem BioAssay AID652025 (National Center for Advancing Translational Sciences (NCATS), 2013).
In all, about 360,000 compounds went through this assay and about 240 (0.067%) were called active. No stated cut-off is given here; in the data, active means activation above about 50%; inconclusive means mostly about 30% to 49%; inactive means weaker than that. The list comes from a sample in which actives are over-represented; it also holds similar structures and randomly drawn compounds.

Assay: qHTS of IL-2 Activators; further: 0% is about no effect
Conditions: IL-2 activation reporter assay, cell-based qHTS; stronger effect = higher value; in transgenic mouse T cells; stimulated with anti-CD3/CD4/CD28 beads
Method in brief: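 EGFP and DsRed fluorescence is measured by plate cytometry in unstimulated transgenic mouse T cells exposed to compound for 60 minutes, then stimulated 18 hours at 37 degrees C with anti-CD3/anti-CD4 beads plus anti-CD28.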

activation, inactive:
Cc1cc(C)cc(C(=O)NC(CC(N)=O)c2ccc(N3CCC(N4CCCCC4)CC3)c([N+](=O)[O-])c2)c1 (stereo not given) -0.417%
Cc1cc(NC(=O)c2cc(-c3cccs3)on2)nn1Cc1ccc(Cl)cc1 0.242%
CCOc1ccc(C(=O)NC(C(=O)NCc2ccccn2)C(C)C)cc1 (stereo not given) -4.42%
CCN(CC)S(=O)(=O)c1ccc(CNC(=O)CN2C(=O)NC3(CCc4ccccc43)C2=O)cc1 (stereo not given) -3.43%
CCOc1cc(S(=O)(=O)NC2CC(C)(C)NC(C)(C)C2)ccc1F 0.923%
Cc1c2cn[nH]c(=O)c2c(C)n1Cc1ccc(F)cc1 -0.791%
COC(=O)c1cc2c(ccn2C)n1C -0.203%
CCC(C)Sc1nc2c(cnn2-c2ccc(F)cc2)c(=O)[nH]1 (stereo not given) -4.9%
CCN(CC)c1ccc(NC(=O)C2CCC(CNc3c(N4CCCC4)c(=O)c3=O)CC2)c(C)c1 (stereo not given) -0.247%
COc1ccccc1CNC(=O)C1CCCN(S(=O)(=O)c2cccc3cccnc23)C1 (stereo not given) -1.32%
O=S(=O)(Nc1nccs1)c1ccc2c(c1)OCCO2 -0.72%
O=C(CSc1nc(Nc2ccccc2)nc(N2CCOCC2)n1)Nc1cc(Cl)ccc1O -3.68%
COc1ccc(COC[C@H](CC(C)C)N2CCN(C(=O)c3cccc(C(F)(F)F)c3)CCC2=O)cc1 -1.15%
OCC1(CO)CC2(C1)CC(CO)(CO)C2 0.276%
O=C(Nc1ccc(Br)cc1)C1CCC(=O)N1Cc1ccccc1Cl (stereo not given) -1.19%
CCOC(=O)[C@]12CCCC=C1N(Cc1cccc3ccccc13)C(=O)[C@H](CC(=O)NCC13CC4CC(CC(C4)C1)C3)C2 -1.16%
C=CCOC(=O)C1=C[C@H](c2ccc(Br)cc2)C[C@H](OCCCCO)O1 0.356%
CN(CCCC(=O)Nc1nccs1)S(=O)(=O)c1ccc(Cl)cc1 -1.49%
O=C(NCc1ccccc1Cl)c1csc([C@@H]2O[C@H](CO)[C@@H](O)[C@H]2O)n1 0.0054%
O=C(NCCCNC(=O)NC1CCCCC1)NC1CCCCC1 2.89%
Cc1ccccc1N1C(=O)C(Oc2ccc(Cl)cc2)C1CNCC1CCCO1 (stereo not given) 0.756%
CC1=C[C@H]2Cc3cc(C)cc(C)c3S(=O)(=O)[C@@H]2C=C1 0.251%
CCn1nc(C)c(CN2CCN(Cc3ccc(OC)c(C)c3C)C(CCO)C2)c1C (stereo not given) -3.09%
O=C(O)C1C2C=CC(C2)C1C(=O)N1CCN(CCO)CC1 (stereo not given) -0.292%
CN1CCN(S(=O)(=O)c2ccc(N3CCN(S(=O)(=O)c4cccs4)CC3)nc2)CC1 0.642%
Cc1nn(CCOc2ccc(Br)cc2)c(C)c1[N+](=O)[O-] -2.36%
CN1CCN(c2ccc3c(c2)OC[C@H](Cc2ccccc2)NS3(=O)=O)CC1 1.2%
CC1=C(C(=O)OC2CCCCC2)C(c2ccccc2F)NC(=O)N1 (stereo not given) -8.28%
O=S(=O)(NCc1ccccc1Br)c1ccccc1Br 0.131%
Cc1cc(C)c2c(-n3cccc3)c(C(=O)NNS(=O)(=O)c3ccc(F)cc3)sc2n1 0.79%
Cn1cccc1Cc1nnc(SCC(=O)NCCc2ccccc2)n1-c1ccc(F)cc1 -0.845%
C=CCN1C2CCCC1CC(NC(=S)Nc1cccc(OC)c1)C2 (stereo not given) -0.0533%
O=C(Nc1ccc(F)c(Cl)c1)C1CCN(S(=O)(=O)c2cccnc2)CC1 -4.67%
Cc1c(C(=O)NC(=S)NCc2cccnc2)oc2ccccc12 -3.54%
COc1ccc(N2CCN(C3CCCCC3NS(=O)(=O)c3ccccc3)CC2)cc1 (stereo not given) -5.42%
